Laboratory results taken from PubChem BioAssay (EPA / NIEHS).
The source made the active and inactive calls. Rule for the calls: active = hit-call score of the fitted dose curve at least 0.9, where 1 is the maximum; inactive = score below 0.9.

Tests used:
[1] = read-out: Fatty acid synthase (Homo sapiens) (UniProt P49327); assay: LTEA_HepaRG_FASN: Life Technologies and Expression Analysis (LTEA) Assay for Fatty Acid Synthase (FASN) using HepaRG (AID 2283448); conditions: mRNA level, 48 h; actives raise or lower the signal
How it was run: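 Differentiated human HepaRG cells were exposed for 48 h in serum-free induction medium to eight half-log concentrations up to 100 uM in 0.5% DMSO, in duplicate. FASN mRNA was quantified by TaqMan qRT-PCR, normalized to ACTB/GAPDH/POLR2A, and fitted bidirectionally against DMSO.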

[2] = read-out: Cyclin D2 (CCND2), CCND2 (gene 894); assay: LTEA_HepaRG_CCND2: Life Technologies and Expression Analysis (LTEA) Assay for Cyclin D2 (CCND2) using HepaRG (AID 2283449); conditions: mRNA level, 48 h; actives raise or lower the signal;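 note: CCND2 transcript measured by TaqMan qRT-PCR and normalised to three housekeeping genes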
How it was run: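 Chemicals in 0.5% DMSO, eight half-log concentrations from 100 uM top, were applied in duplicate for 48 h to human HepaRG cells in serum-free induction medium. CCND2 mRNA by TaqMan qRT-PCR, normalised to ACTB/GAPDH/POLR2A; bidirectional fit versus DMSO.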

[3] = read-out: Cyclin Dependent Kinase Inhibitor 1A (CDKN1A), CDKN1A (gene 1026); assay: LTEA_HepaRG_CDKN1A: Life Technologies and Expression Analysis (LTEA) Assay for Cyclin Dependent Kinase Inhibitor 1A (CDKN1A) using HepaRG (AID 2283450); conditions: mRNA level, 48 h; actives raise or lower the signal
How it was run: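 Expression quantified by Fluidigm qRT-PCR with ACTB, GAPDH and POLR2A normalization, fitted bidirectionally against 0.5% DMSO. Cells: HepaRG, plated 48 h then treated 48 h in serum-free induction medium, top concentration 100 uM with half-log dilutions.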

[4] = read-out: Cyclin D1 (CCND1), CCND1 (gene 595); assay: LTEA_HepaRG_CCND1: Life Technologies and Expression Analysis (LTEA) Assay for Cyclin D1 (CCND1) using HepaRG (AID 2283451); conditions: mRNA level, 48 h; actives raise or lower the signal
How it was run: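 Expression of CCND1 was quantified by qRT-PCR on Fluidigm arrays using ACTB, GAPDH and POLR2A as reference genes. HepaRG cultures, plated 48 h beforehand, were dosed for 48 h at up to 100 uM (half-log, 8 points) in 0.5% DMSO.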

[5] = read-out: catalase (CAT), CAT (gene 847); assay: LTEA_HepaRG_CAT: Life Technologies and Expression Analysis (LTEA) Assay for catalase (CAT) using HepaRG (AID 2283452); conditions: mRNA level, 48 h; actives raise or lower the signal
How it was run: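 HepaRG cells in serum-free induction medium, 0.5% DMSO vehicle, exposed 48 h in duplicate over 8 half-log concentrations from 100 uM. CAT mRNA measured by qRT-PCR, normalized to ACTB, GAPDH, POLR2A; bidirectional fit versus DMSO.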

[6] = read-out: flavin-containing dimethylaniline monooxygenases 3 (FMO3), FMO3 (gene 2328); assay: LTEA_HepaRG_FMO3: Life Technologies and Expression Analysis (LTEA) Assay for flavin-containing dimethylaniline monooxygenases 3 (FMO3) using HepaRG (AID 2283453); conditions: mRNA level, 48 h; actives raise or lower the signal
How it was run: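 HepaRG, 48 h exposure, 8-pt half-log series from 100 uM, 0.5% DMSO vehicle, duplicates; FMO3 transcript by Fluidigm TaqMan qRT-PCR, housekeeping-normalized; gain/loss fit vs DMSO.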

[7] = read-out: Cytochrome P450 (CYP1A1), CYP1A1 (gene 1543); assay: LTEA_HepaRG_CYP1A1: Life Technologies and Expression Analysis (LTEA) Assay for Cytochrome P450 (CYP1A1) using HepaRG (AID 2283454); conditions: mRNA level, 48 h; actives raise or lower the signal
How it was run: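 CYP1A1 transcript levels measured by Fluidigm qRT-PCR against three housekeeping genes, 48 h after chemical dosing of human HepaRG cells (highest concentration 100 uM, half-log steps, 0.5% DMSO vehicle). Gain or loss of signal fitted relative to DMSO.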

[8] = read-out: CFLAR gene, CFLAR (gene 8837); assay: LTEA_HepaRG_CFLAR: Life Technologies and Expression Analysis (LTEA) Assay for CFLAR gene using HepaRG (AID 2283455); conditions: mRNA level, 48 h; actives raise or lower the signal
How it was run: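 Differentiated HepaRG cells in serum-free induction medium were exposed 48 h in duplicate to eight half-log concentrations up to 100 uM in 0.5% DMSO; mRNA measured by TaqMan qRT-PCR, normalized to ACTB, GAPDH, POLR2A; bidirectional fitting versus DMSO.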

[9] = read-out: Forkhead box O1 (FOXO1), FOXO1 (gene 2308); assay: LTEA_HepaRG_FOXO1: Life Technologies and Expression Analysis (LTEA) Assay for Forkhead box O1 (FOXO1) using HepaRG (AID 2283456); conditions: mRNA level, 48 h; actives raise or lower the signal
How it was run: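 Differentiated HepaRG cells, in serum-free induction medium with 0.5% DMSO, exposed 48 h in duplicate to 8-point half-log series from 100 uM. FOXO1 mRNA measured by TaqMan qRT-PCR, normalized to ACTB, GAPDH, POLR2A; bidirectional fit versus DMSO.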

[10] = read-out: growth arrest and DNA damage 45 (GADD45A), GADD45A (gene 1647); assay: LTEA_HepaRG_GADD45A: Life Technologies and Expression Analysis (LTEA) Assay for growth arrest and DNA damage 45 (GADD45A) using HepaRG (AID 2283458); conditions: mRNA level, 48 h; actives raise or lower the signal
How it was run: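 Differentiated HepaRG cells were exposed in duplicate for 48 h in serum-free induction medium to 8-point half-log concentrations up to 100 uM in 0.5% DMSO. GADD45A mRNA was measured by TaqMan qRT-PCR, normalized to ACTB, GAPDH and POLR2A, with bidirectional fitting versus DMSO.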

[11] = read-out: Forkhead box O3 (FOXO3), FOXO3 (gene 2309); assay: LTEA_HepaRG_FOXO3: Life Technologies and Expression Analysis (LTEA) Assay for Forkhead box O3 (FOXO3) using HepaRG (AID 2283459); conditions: mRNA level, 48 h; actives raise or lower the signal
How it was run: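 Differentiated human HepaRG cells, 48 h post-plating, exposed in duplicate for 48 h in serum-free induction medium; 8-point half-log series from 100 uM in 0.5% DMSO. FOXO3 mRNA by TaqMan qRT-PCR, normalized to ACTB/GAPDH/POLR2A; bidirectional fit versus DMSO.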

[12] = read-out: ABC Transporter (ABCB1), ABCB1 (gene 5243); assay: LTEA_HepaRG_ABCB1: Life Technologies and Expression Analysis (LTEA) Assay for ABC Transporter (ABCB1) using HepaRG (AID 2283460); conditions: mRNA level, 48 h; actives raise or lower the signal
How it was run: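 HepaRG cells exposed in duplicate for 48 h in serum-free induction medium to eight half-log concentrations up to 100 uM in 0.5% DMSO. ABCB1 mRNA quantified by qRT-PCR, normalised to ACTB, GAPDH and POLR2A; fitted bidirectionally versus DMSO.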

[13] = read-out: growth arrest and DNA damage 45 (GADD45B), GADD45B (gene 4616); assay: LTEA_HepaRG_GADD45B: Life Technologies and Expression Analysis (LTEA) Assay for growth arrest and DNA damage 45 (GADD45B) using HepaRG (AID 2283461); conditions: mRNA level, 48 h; actives raise or lower the signal
How it was run: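 Transcript level quantified by Fluidigm TaqMan qRT-PCR with three housekeeping genes for normalization, analyzed for up- or down-regulation against 0.5% DMSO. HepaRG cultures dosed 48 h at eight half-log concentrations up to 100 uM, duplicates.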

[14] = read-out: ABC Transporter (ABCC3), ABCC3 (gene 8714); assay: LTEA_HepaRG_ABCC3: Life Technologies and Expression Analysis (LTEA) Assay for ABC Transporter (ABCC3) using HepaRG (AID 2283462); conditions: mRNA level, 48 h; actives raise or lower the signal
How it was run: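 Transcript level by TaqMan qRT-PCR, normalised to three housekeeping genes, fitted in both directions relative to vehicle. Chemicals tested in duplicate at eight half-log concentrations up to 100 uM for 48 h on HepaRG cells (0.5% DMSO).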

[15] = read-out: ABC Transporter (ABCB11), ABCB11 (gene 8647); assay: LTEA_HepaRG_ABCB11: Life Technologies and Expression Analysis (LTEA) Assay for ABC Transporter (ABCB11) using HepaRG (AID 2283463); conditions: mRNA level, 48 h; actives raise or lower the signal
How it was run: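 Differentiated human HepaRG cells in serum-free induction medium, dosed in duplicate for 48 h. Eight-point half-log series from 100 uM in 0.5% DMSO; ABCB11 mRNA by qRT-PCR, normalized to ACTB, GAPDH, POLR2A, fitted bidirectionally versus DMSO.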

[16] = read-out: ABC Transporter (ABCC2), ABCC2 (gene 1244); assay: LTEA_HepaRG_ABCC2: Life Technologies and Expression Analysis (LTEA) Assay for ABC Transporter (ABCC2) using HepaRG (AID 2283464); conditions: mRNA level, 48 h; actives raise or lower the signal
How it was run: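 Endpoint is ABCC2 transcript level from qRT-PCR, normalized to three housekeeping genes and fitted bidirectionally relative to DMSO. Human HepaRG cells received test chemical for 48 h at up to 100 uM (8 points, half-log steps, 0.5% DMSO), duplicate wells.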

[17] = read-out: Broad substrate specificity ATP-binding cassette transporter ABCG2 (Homo sapiens) (UniProt Q9UNQ0); assay: LTEA_HepaRG_ABCG2: Life Technologies and Expression Analysis (LTEA) Assay for ABC Transporter (ABCG2) using HepaRG (AID 2283465); conditions: mRNA level, 48 h; actives raise or lower the signal
How it was run: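 Differentiated HepaRG cells were exposed for 48 h in serum-free induction medium to 8 half-log concentrations, top 100 uM, in 0.5% DMSO. ABCG2 mRNA was measured by qRT-PCR, normalized to ACTB, GAPDH and POLR2A, with bidirectional fitting versus DMSO.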

[18] = read-out: ATP-citrate lyase (ACLY), ACLY (gene 47); assay: LTEA_HepaRG_ACLY: Life Technologies and Expression Analysis (LTEA) Assay for ATP-citrate lyase (ACLY) using HepaRG (AID 2283466); conditions: mRNA level, 48 h; actives raise or lower the signal
How it was run: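 Differentiated HepaRG cells exposed 48 h in serum-free induction medium to eight half-log concentrations up to 100 uM in 0.5% DMSO, duplicates. Transcript measured by Fluidigm TaqMan qRT-PCR, normalized to ACTB, GAPDH, POLR2A; bidirectional fit versus DMSO.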

[19] = read-out: Peroxisomal acyl-coenzyme A oxidase 1 (ACOX1) gene, ACOX1 (gene 51); assay: LTEA_HepaRG_ACOX1: Life Technologies and Expression Analysis (LTEA) Assay for Peroxisomal acyl-coenzyme A oxidase 1 (ACOX1) gene using HepaRG (AID 2283467); conditions: mRNA level, 48 h; actives raise or lower the signal
How it was run: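 HepaRG cells, plated 48 h then switched to serum-free induction medium, were exposed in duplicate for 48 h to 8-point half-log concentrations up to 100 uM in 0.5% DMSO. ACOX1 mRNA was measured by qRT-PCR, normalized to ACTB/GAPDH/POLR2A, and fitted bidirectionally versus DMSO.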

[20] = CEETOX_H295R_TESTO: CeeTox H295R High-throughput Steroidogenesis Assay for Testosterone (TESTO) (AID 2283457); conditions: actives raise or lower the signal
How it was run: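 Testosterone secreted into the medium over 48 h by H295R cells (maximum passage 10) was quantified by LC-MS/MS after MTBE extraction. Fitted in both directions against DMSO, with concentrations diluted until MTT viability was ≥70%.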

Measured: AC50

Broad substrate specificity ATP-binding cassette transporter ABCG2 (Homo sapiens), sequence (Q9UNQ0 whole entry, looked up): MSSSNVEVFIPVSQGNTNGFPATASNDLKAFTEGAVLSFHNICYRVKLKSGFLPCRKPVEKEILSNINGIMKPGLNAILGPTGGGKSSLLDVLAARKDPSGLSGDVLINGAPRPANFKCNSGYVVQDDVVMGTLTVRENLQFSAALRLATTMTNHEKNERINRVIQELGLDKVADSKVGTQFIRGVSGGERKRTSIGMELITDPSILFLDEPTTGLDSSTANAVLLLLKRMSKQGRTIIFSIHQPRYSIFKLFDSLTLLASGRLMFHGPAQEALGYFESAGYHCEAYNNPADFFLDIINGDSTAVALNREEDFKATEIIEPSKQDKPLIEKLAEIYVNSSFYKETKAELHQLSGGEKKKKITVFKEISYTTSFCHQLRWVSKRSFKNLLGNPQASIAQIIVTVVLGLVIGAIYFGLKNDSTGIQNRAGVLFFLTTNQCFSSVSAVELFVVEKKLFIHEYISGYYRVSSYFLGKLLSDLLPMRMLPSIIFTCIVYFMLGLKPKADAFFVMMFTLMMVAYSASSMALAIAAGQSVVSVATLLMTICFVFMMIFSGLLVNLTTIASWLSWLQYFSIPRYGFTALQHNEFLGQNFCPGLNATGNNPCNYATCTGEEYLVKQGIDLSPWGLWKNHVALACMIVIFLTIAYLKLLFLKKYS
Fatty acid synthase (Homo sapiens), sequence (P49327 whole entry, looked up): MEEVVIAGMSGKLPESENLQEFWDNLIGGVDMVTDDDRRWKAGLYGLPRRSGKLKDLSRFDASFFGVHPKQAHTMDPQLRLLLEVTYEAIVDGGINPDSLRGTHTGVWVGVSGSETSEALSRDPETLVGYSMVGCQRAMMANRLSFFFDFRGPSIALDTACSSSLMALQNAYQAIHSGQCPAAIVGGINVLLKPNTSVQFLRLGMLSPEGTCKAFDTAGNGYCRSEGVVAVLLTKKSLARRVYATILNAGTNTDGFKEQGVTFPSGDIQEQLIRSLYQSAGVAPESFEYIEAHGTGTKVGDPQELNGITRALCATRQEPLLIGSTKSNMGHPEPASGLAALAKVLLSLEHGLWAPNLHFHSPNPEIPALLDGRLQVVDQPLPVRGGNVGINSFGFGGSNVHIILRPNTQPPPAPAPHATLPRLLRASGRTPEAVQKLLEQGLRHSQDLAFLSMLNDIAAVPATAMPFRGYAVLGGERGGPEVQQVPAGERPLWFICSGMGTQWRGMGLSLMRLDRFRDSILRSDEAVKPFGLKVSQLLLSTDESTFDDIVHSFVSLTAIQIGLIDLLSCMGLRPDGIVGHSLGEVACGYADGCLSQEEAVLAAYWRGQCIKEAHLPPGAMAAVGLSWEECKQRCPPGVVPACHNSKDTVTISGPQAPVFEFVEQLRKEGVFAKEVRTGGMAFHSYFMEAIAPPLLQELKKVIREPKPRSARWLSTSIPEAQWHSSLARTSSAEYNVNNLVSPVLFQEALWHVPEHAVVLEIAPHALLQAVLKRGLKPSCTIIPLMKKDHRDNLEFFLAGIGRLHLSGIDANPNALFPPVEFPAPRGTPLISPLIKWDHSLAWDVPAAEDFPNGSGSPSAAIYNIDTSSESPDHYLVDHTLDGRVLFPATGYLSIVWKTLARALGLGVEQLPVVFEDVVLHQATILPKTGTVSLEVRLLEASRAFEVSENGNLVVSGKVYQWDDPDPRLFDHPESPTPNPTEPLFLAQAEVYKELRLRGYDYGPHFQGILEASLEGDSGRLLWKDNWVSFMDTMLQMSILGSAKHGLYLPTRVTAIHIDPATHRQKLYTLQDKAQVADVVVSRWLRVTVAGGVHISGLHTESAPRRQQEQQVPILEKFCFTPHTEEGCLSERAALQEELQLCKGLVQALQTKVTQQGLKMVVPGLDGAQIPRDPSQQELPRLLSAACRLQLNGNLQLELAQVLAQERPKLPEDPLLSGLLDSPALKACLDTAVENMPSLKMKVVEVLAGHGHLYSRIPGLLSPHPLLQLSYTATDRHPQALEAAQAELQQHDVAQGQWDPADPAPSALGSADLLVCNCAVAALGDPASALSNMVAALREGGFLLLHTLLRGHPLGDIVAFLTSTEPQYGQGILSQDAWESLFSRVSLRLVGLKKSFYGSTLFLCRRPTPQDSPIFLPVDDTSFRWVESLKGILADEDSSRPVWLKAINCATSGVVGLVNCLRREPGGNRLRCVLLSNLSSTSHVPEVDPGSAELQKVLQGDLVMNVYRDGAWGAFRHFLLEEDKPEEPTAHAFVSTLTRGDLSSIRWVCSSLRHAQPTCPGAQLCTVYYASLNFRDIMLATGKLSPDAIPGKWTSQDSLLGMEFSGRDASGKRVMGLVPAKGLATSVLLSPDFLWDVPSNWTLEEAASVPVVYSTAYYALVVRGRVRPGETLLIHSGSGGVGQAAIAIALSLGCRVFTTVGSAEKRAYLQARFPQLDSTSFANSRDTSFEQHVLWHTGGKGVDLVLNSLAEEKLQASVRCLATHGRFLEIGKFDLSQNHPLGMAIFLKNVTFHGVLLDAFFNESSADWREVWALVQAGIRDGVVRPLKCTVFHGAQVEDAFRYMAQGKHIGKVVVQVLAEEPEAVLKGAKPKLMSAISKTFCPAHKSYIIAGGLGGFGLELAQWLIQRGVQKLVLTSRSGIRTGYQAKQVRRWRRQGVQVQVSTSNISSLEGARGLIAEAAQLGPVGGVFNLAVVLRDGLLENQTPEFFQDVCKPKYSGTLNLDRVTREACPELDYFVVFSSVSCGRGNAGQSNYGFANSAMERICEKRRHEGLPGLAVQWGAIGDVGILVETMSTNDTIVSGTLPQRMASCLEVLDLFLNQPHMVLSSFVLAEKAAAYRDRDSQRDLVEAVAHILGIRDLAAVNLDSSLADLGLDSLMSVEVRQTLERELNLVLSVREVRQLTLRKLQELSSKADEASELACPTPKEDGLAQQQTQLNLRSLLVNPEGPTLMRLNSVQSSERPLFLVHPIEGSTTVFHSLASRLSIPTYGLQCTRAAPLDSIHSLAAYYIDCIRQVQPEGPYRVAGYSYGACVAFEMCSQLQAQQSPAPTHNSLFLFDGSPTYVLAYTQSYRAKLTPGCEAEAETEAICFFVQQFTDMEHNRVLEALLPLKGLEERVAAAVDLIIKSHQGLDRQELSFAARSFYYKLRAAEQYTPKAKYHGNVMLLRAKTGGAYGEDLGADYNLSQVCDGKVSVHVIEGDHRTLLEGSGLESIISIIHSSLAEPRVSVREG

Nc1ccc(C(=O)O)cc1
active: [7] 77 µM
not listed: [20]
inactive: all other assays above

C1CNCCN1
active: [7] 73.1 µM
not listed: [20]
inactive: all other assays above

COc1ccc(C(=O)c2ccccc2)c(O)c1
inactive: [20]

C=CC(=O)OCCCCCCOC(=O)C=C
inactive: [20]

CCOC(=O)C1=NN(c2ccc(Cl)cc2Cl)C(C)(C(=O)OCC)C1 (stereo not drawn)
inactive: [20]

Cc1ccc([N+](=O)[O-])cc1N
active: [7] 25 µM
not listed: [1] | [2] | [20]
inactive: all other assays above
